Measurements from PubChem BioAssay (NCATS).
Where “and” joins values, the source holds several entries; their conditions need not be identical. Identical values can stand only once. Inconclusive results are not listed. A structure can be active in one record and inactive in another. Calls of active or inactive are those of the source. Unless noted, the call rests on the fitted dose curve; in most records, active means well fitted curve in the direction sought with a large enough effect; inconclusive means small, poorly fitted or top-dose-only effect, or another doubt; inactive means no such curve, though single readings can be large; an effect the other way counts as inactive or inconclusive.

How the values were obtained:
NIH3T3 = assay: qHTS assay to identify novel small-molecules to repurpose for Merkel cell carcinoma treatment (AID 1296009); details: MCC and control cell lines, CellTiter-Glo viability, 72 h; at 44.8 µM (top of the series) unless noted; further: nearly all actives have a fitted effect of over 60% in size; further: potency means the concentration at half of the fitted maximal effect
Procedure, shortened: (§1)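 CellTiter-Glo luminescence after 72 hr compound exposure at 37 degree celsius gave cell viability. Libraries NPC and MIPE were run as 8- and 11-point dose responses; RLUs normalized to DMSO (negative) and no-cell (cytotoxicity) controls.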

UISO = assay: as above; details: MCC and control cell lines, CellTiter-Glo viability, 72 h; series mostly up to 46 µM
Procedure, shortened: as §1

WaGa = assay: as above; details: MCC and control cell lines, CellTiter-Glo viability, 72 h; series mostly up to 46 µM
Procedure, shortened: as §1

C33A = assay: Primary qHTS to identify gynecologic anti-cancer compounds using libraries of approved drugs and bioactive compounds (AID 1345084); details: Gynecologic cancer cell panel viability, ATPlite luminescence, 48 h; series mostly up to 57.5 µM; further: nearly all actives have a fitted effect of over 55% in size; further: potency means the concentration at half of the fitted maximal effect
Procedure, shortened: (§2)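 Cytotoxicity screen measuring ATP content by luciferase luminescence. Each compound is applied at five concentrations for 48 h at 37 C with 5% CO2.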

CAOV3 = assay: as above; details: Gynecologic cancer cell panel viability, ATPlite luminescence, 48 h; series mostly up to 57.5 µM
Procedure, shortened: as §2

CASKI = assay: as above; details: Gynecologic cancer cell panel viability, ATPlite luminescence, 48 h; series mostly up to 57.5 µM
Procedure, shortened: as §2

Es-2 = assay: as above; details: Gynecologic cancer cell panel viability, ATPlite luminescence, 48 h; series mostly up to 57.5 µM
Procedure, shortened: as §2

HeLa = assay: as above; details: Gynecologic cancer cell panel viability, ATPlite luminescence, 48 h; series mostly up to 57.5 µM
Procedure, shortened: as §2

Hek293T = assay: as above; details: Gynecologic cancer cell panel viability, ATPlite luminescence, 48 h, control line for the selectivity index; series mostly up to 57.5 µM
Procedure, shortened: as §2

JEG-3 = assay: as above; details: Gynecologic cancer cell panel viability, ATPlite luminescence, 48 h; series mostly up to 57.5 µM
Procedure, shortened: as §2

OV90 = assay: as above; details: Gynecologic cancer cell panel viability, ATPlite luminescence, 48 h; series mostly up to 57.5 µM
Procedure, shortened: as §2

PA-1 = assay: as above; details: Gynecologic cancer cell panel viability, ATPlite luminescence, 48 h; series mostly up to 57.5 µM
Procedure, shortened: as §2

SKOV3 = assay: as above; details: Gynecologic cancer cell panel viability, ATPlite luminescence, 48 h; series mostly up to 57.5 µM
Procedure, shortened: as §2

Tov-21-G = assay: as above; details: Gynecologic cancer cell panel viability, ATPlite luminescence, 48 h; series mostly up to 57.5 µM
Procedure, shortened: as §2

Tov112D = assay: as above; details: Gynecologic cancer cell panel viability, ATPlite luminescence, 48 h; series mostly up to 57.5 µM
Procedure, shortened: as §2

[1] = Drug repurposing screens with cells derived from glioblastoma tumor samples (AID 1345199); details: GBM patient neurospheres viability, ATP luminescence, 48 h; further: nearly all actives have a fitted effect of over 40% in size; further: potency means the concentration at half of the fitted maximal effect; on activity, negative = cell killing: on the % scale 0 is the no-effect control and ±100 the full control effect
Procedure, shortened: (§3)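 Primary testing used CD133+ neurospheres from four GBM patients, seven concentrations, 48 h exposure and ATP-based viability; confirmation added three slower-growing patient lines.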

astro = assay: as above; details: viability, ATP luminescence, 48 h; series mostly up to 45.9 µM
Procedure, shortened: as §3

[2] = molecular target: Nuclear receptor subfamily 1 group I member 2 (Rattus norvegicus) (UniProt Q9R1A7); assay: qHTS assay for small molecule activators of the rat pregnane X receptor (rPXR) signaling pathway (AID 651751; call rule not given here; further: 0% is about no effect); details: rPXR reporter cells, luciferase (One-Glo), 24 h
Nuclear receptor subfamily 1 group I member 2 (Rattus norvegicus), sequence (Q9R1A7 whole entry, looked up): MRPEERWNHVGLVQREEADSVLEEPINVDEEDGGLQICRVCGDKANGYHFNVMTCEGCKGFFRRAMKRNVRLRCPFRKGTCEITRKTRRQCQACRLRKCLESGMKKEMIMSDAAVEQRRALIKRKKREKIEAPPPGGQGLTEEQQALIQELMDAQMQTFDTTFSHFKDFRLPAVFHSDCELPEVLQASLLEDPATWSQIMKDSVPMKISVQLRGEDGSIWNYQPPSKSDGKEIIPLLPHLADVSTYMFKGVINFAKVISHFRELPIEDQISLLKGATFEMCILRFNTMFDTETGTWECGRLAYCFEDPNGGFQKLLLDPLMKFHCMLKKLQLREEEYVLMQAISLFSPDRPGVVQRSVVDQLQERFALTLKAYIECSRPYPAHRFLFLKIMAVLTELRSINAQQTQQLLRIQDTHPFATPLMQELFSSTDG

[3] = qHTS assay to identify inhibitors of the type 1 interferon - major histocompatibility complex class I in skeletal muscle: Counter screen cell viability and HiBit confirmation (AID 1347412); details: iHSKM muscle cells + IFN-b, HiBiT or CellTiter-Glo, 24 h; Potency: HiBiT; Viability, at 45.9 µM (top of the series); further: potency means the concentration at half of the fitted maximal effect; nearly all actives have a fitted effect of over 60% in size
Procedure, shortened: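 After 24 h with human IFN-beta (4 ng/ml) and compound titrations (top 46 uM final, 1:3, 12 points), HLA-B HiBit myoblasts were lysed for either Nano-Glo HiBiT luminescence or CellTiter Glo viability on paired plates.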

[4] = at 45.9 µM (top of the series), tumour line B
[5] = at 45.9 µM (top of the series), tumour line D
[6] = at 46.1 µM (top of the series), tumour line C

Clc1cccc(Cl)c1NC1=NCCN1
inactive: outcome (NIH3T3) | Potency (UISO) | Potency (WaGa) | Potency (C33A) | Potency (CAOV3) | Potency (CASKI) | Potency (Es-2) | Potency (HeLa) | Potency (Hek293T) | Potency (JEG-3) | Potency (OV90) | Potency (PA-1) | Potency (SKOV3) | Potency (Tov-21-G) | Potency (Tov112D) | activity, negative = cell killing [1, 4] 5.06% | activity, negative = cell killing [1, 5] -7.27% | activity, negative = cell killing ([1]; at 46 µM (top of the series), tumour line A) -29.3% | activity, negative = cell killing [1, 6] 0.125% | Potency (astro)

O=C(C=Cc1ccc(/C=C/C(=O)Nc2ccc(C3=NCCN3)cc2)cc1)Nc1ccc(C2=NCCN2)cc1
inactive: outcome (NIH3T3) | Potency (UISO) | Potency (WaGa)

CC(C)NCC(O)COc1ccc(COCCOC(C)C)cc1 (configuration not stated)
inactive: outcome (NIH3T3) | Potency (UISO) | Potency (WaGa) | Potency (C33A) | Potency (CASKI) | Potency (Es-2) | Potency (HeLa) | Potency (Hek293T) | Potency (JEG-3) | Potency (OV90) | Potency (PA-1) | Potency (SKOV3) | Potency (Tov-21-G) | Potency (Tov112D) | activity, negative = cell killing [1, 4] -9.69% and -16.2% | activity, negative = cell killing [1, 5] 1.75% and -24.1% | activity, negative = cell killing [1, 6] -2.09% and 0.649% | Potency (astro)
active: Potency ([1]; tumour line A) 11.2 µM

CCn1c(-c2nonc2N)nc2c(C#CC(C)(C)O)ncc(OC[C@H]3CCCNC3)c21
inactive: outcome (NIH3T3) | Potency (UISO) | Potency (WaGa)

COc1ccc([C@@H]2CC(=O)c3c(O)cc(O[C@@H]4O[C@H](CO[C@@H]5O[C@@H](C)[C@H](O)[C@@H](O)[C@@H]5O)[C@@H](O)[C@H](O)[C@@H]4O)cc3O2)cc1O
inactive: outcome (NIH3T3) | Potency (UISO) | Potency (WaGa)

OC(CCN1CCCCC1)(c1ccccc1)C1CC2C=CC1C2 (configuration not stated)
inactive: outcome (NIH3T3) | Potency (UISO) | Potency (WaGa) | Potency (C33A) | Potency (CASKI) | Potency (Es-2) | Potency (HeLa) | Potency (Hek293T) | Potency (JEG-3) | Potency (OV90) | Potency (PA-1) | Potency (SKOV3) | Potency (Tov-21-G) | Potency (Tov112D) | activity, negative = cell killing [1, 4] -6.31% and -18.3% | activity, negative = cell killing [1, 6] -5.16% | Potency (astro)

CNC(=O)c1ccc(C)c(-n2c(C)cc(OCc3ccc(F)cc3F)c(Br)c2=O)c1
inactive: outcome (NIH3T3) | Potency (C33A) | Potency (CASKI) | Potency (Es-2) | Potency (HeLa) | Potency (Hek293T) | Potency (JEG-3) | Potency (OV90) | Potency (PA-1) | Potency (SKOV3) | Potency (Tov-21-G) | Potency (Tov112D)

COc1ccc(COc2cc3oc(=O)c4cc(C(C)O)ccc4c3cc2OC)cc1 (configuration not stated)
inactive: Potency (UISO)

CCOc1cc(N2CCC(O)CC2)ccc1Nc1ncc2c(n1)N(C)c1ccccc1C(=O)N2C
active: Potency (UISO) 11.8 µM | Potency (WaGa) 3.72 µM

CCOc1cc(C(=O)Nc2ccc(Cl)c(-c3nc4ccccc4[nH]3)c2)cc(OCC)c1OCC
inactive: outcome (NIH3T3) | Potency (WaGa) | Potency (CAOV3) | Potency (CASKI) | Potency (Es-2) | Potency (HeLa) | Potency (Hek293T) | Potency (JEG-3) | Potency (OV90) | Potency (PA-1) | Potency (Tov-21-G) | Potency (Tov112D)

COc1ccc(-c2c(-c3ccc(O)cc3O)n[nH]c2C)cc1
inactive: Potency (UISO) | Potency (WaGa)

NS(=O)(=O)c1cc2c(cc1Cl)NC=NS2(=O)=O
inactive: outcome (NIH3T3) | Potency (UISO) | Potency (WaGa) | Potency (C33A) | Potency (CASKI) | Potency (Es-2) | Potency (HeLa) | Potency (Hek293T) | Potency (JEG-3) | Potency (PA-1) | Potency (SKOV3) | Potency (Tov-21-G) | Potency (Tov112D) | activity, negative = cell killing [1, 4] -4.14% | activity, negative = cell killing [1, 5] -10.8% | activity, negative = cell killing [1, 6] 23.2% | Potency (astro) | max response [2] -2.2%

CN(C)C(=O)c1ccc(S(=O)(=O)c2ccc(NC(=O)[C@@](C)(O)C(F)(F)F)c(Cl)c2)cc1
inactive: outcome (NIH3T3) | Potency (C33A) | Potency (CAOV3) | Potency (CASKI) | Potency (Es-2) | Potency (HeLa) | Potency (Hek293T) | Potency (JEG-3) | Potency (PA-1) | Potency (Tov-21-G) | Potency (Tov112D)

C[C@]1(c2nc3c(C(N)=O)cccc3[nH]2)CCCN1
inactive: Potency (UISO) | Potency (WaGa)

Cn1c(=O)c(F)c(Nc2ccc(I)cc2F)c2c(=O)n(C[C@@H](O)CO)cnc21
inactive: Potency (UISO) | Potency (WaGa)

Cc1cccc(-c2nn(C(=S)Nc3ccccc3)cc2-c2ccnc3ccccc23)n1
inactive: Potency (UISO)

COc1cc2c(cc1OC)CN(CCc1ccc(NC(=O)c3cccc4c(=O)c5cccc(OC)c5[nH]c34)cc1)CC2
inactive: outcome (NIH3T3) | Potency (C33A) | Potency (CAOV3) | Potency (CASKI) | Potency (Es-2) | Potency (HeLa) | Potency (Hek293T) | Potency (JEG-3) | Potency (OV90) | Potency (PA-1) | Potency (SKOV3) | Potency (Tov-21-G) | Potency (Tov112D)

CCC(C)N(C)C(=O)c1cc2ccccc2c(-c2ccccc2Cl)n1 (configuration not stated)
inactive: Potency (UISO) | Potency (WaGa)

Cc1cnc(Nc2ccc(OCCN3CCCC3)cc2)nc1Nc1cccc(S(=O)(=O)NC(C)(C)C)c1
active: Potency (CAOV3) 10 µM | Potency (CASKI) 14.1 µM | Potency (HeLa) 7.08 µM | Potency (JEG-3) 12.6 µM | Potency (OV90) 17.8 µM | Potency (PA-1) 8.91 µM | Potency (SKOV3) 7.94 µM | Potency (Tov-21-G) 7.94 µM | Potency (Tov112D) 11.2 µM | Potency [3] 6.25 µM
inactive: outcome (NIH3T3) | Potency (UISO) | Potency (WaGa)

CCCCNc1cc(C(=O)O)cc(S(N)(=O)=O)c1Oc1ccccc1
inactive: outcome (NIH3T3) | Potency (UISO) | Potency (WaGa) | Potency (C33A) | Potency (CASKI) | Potency (Es-2) | Potency (HeLa) | Potency (JEG-3) | Potency (OV90) | Potency (PA-1) | Potency (SKOV3) | Potency (Tov-21-G) | Potency (Tov112D) | activity, negative = cell killing ([1]; at 21.2 µM (top of the series), tumour line D) -6.33% | activity, negative = cell killing ([1]; at 21.3 µM (top of the series), tumour line A) -23.2% | Potency (astro)

NC(=O)C1CCCc2c1[nH]c1ccc(Cl)cc21 (configuration not stated)
inactive: Potency (UISO) | Potency (WaGa)

CCCn1c(=O)c2[nH]c(C34CC5CC3C[C@@H](C5)C4)nc2n(CCC)c1=O
inactive: Potency (UISO) | Potency (WaGa)

NC(=O)c1ccc(-c2nc(-c3ccc4c(c3)OCO4)c(-c3ccccn3)[nH]2)cc1
inactive: Potency (UISO) | Potency (WaGa)

CS(=O)(=O)Oc1ccc2c(NC(N)=O)c(C(=O)c3ccc(Cl)cc3Cl)oc2c1
active: Potency (WaGa) 0.833 µM
inactive: Potency (UISO)

CCOc1cc(C=C2C(=O)N(c3ccccc3)N=C2C)cc(Cl)c1OCC(=O)OC
inactive: Potency (UISO) | Potency (WaGa)
